The text below walks through data of PubChem BioAssay (NCI).

“And” between values parts separate entries of the source, which are not always exact repeats. Identical values can stand only once. About 83,000 compounds went through this panel and 20% of them were active in at least one assay; those are over-represented in the sample as a whole.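 Each cell line was grown in a 96-well plate and treated with one concentration of compound for 48 hours. Values below 10 were considered active.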 The source made the active and inactive calls.

Common to all, as to experiment: NCI-60 one-dose screen, 48 h (100 = growth as untreated, 0 = no growth, -100 = all killed)
Common to all, as to details: 10 µM unless noted

For assay [1], the system named is SR leukemia.
Assay [2] deals with RPMI-8226 leukemia.
In assay [3] the test system is OVCAR-8 ovarian.
The test system of assay [4] is OVCAR-5 ovarian.
For assay [5], the system named is OVCAR-4 ovarian.
In assay [6] the test system is IGROV1 ovarian.
For assay [7], the system named is OVCAR-3 ovarian.
Assay [8] relates to HS 578T breast.
Assay [9] relates to NCI/ADR-RES ovarian.
The test system of assay [10] is T-47D breast.
In assay [11] the test system is BT-549 breast.
The subject of assay [12] is MDA-MB-435 melanoma.
Assay [13] has as its system SW-620 colon.
In assay [14] the test system is MCF7 breast.
Assay [15] has as its system HCT-116 colon.
Assay [16] relates to HCC-2998 colon.
Assay [17] relates to KM12 colon.
The subject of assay [18] is SK-OV-3 ovarian.

Consider `CC(=O)c1ccccc1O`, for which the growth is 79% (inactive) in [1]; 106% (inactive) and 103% (inactive) in assay [2]; 112% (inactive) and 101% (inactive) and 105% (inactive) in [3]; 102% (inactive) and 98.4% (inactive) and 116% (inactive) in assay [4]; 110% (inactive) and 107% (inactive) and 111% (inactive) in assay [5]; 102% (inactive) and 105% (inactive) and 101% (inactive) in assay [6]. Besides, the growth in [7] was 114% (inactive) and 109% (inactive) and 106% (inactive); in assay [8], 95.7% (inactive) and 109% (inactive) and 98.9% (inactive); in assay [9] it was 100% (inactive) and 98.6% (inactive) and 103% (inactive); in [10], 107% (inactive) and 81.2% (inactive) and 103% (inactive); in assay [11] it was 95.9% (inactive) and 110% (inactive) and 91.1% (inactive); in [12], 105% (inactive) and 111% (inactive) and 109% (inactive). Besides, the growth was 103% (inactive) and 105% (inactive) and 113% (inactive) in [13]; 102% (inactive) and 94% (inactive) and 101% (inactive) in assay [14]; 97.8% (inactive) and 92.6% (inactive) and 101% (inactive) in [15]; 99.7% (inactive) and 102% (inactive) and 97.2% (inactive) in assay [16]; 103% (inactive) and 100% (inactive) and 110% (inactive) in assay [17].
In the case of `ClC/C=C/CSc1ncnc2nc[nH]c12`, the growth in assay [1] was 74.4% (inactive); in [2], 98.7% (inactive); in assay [3], 106% (inactive); in assay [4] it was 112% (inactive) and 104% (inactive); in assay [5], 108% (inactive) and 99% (inactive); in [18], 95% (inactive) and 107% (inactive). Besides, the growth in assay [6] was 113% (inactive) and 101% (inactive); in assay [7], 119% (inactive) and 114% (inactive); in assay [8], 105% (inactive) and 119% (inactive); in assay [9] it was 106% (inactive) and 108% (inactive); in assay [10], 98% (inactive) and 99.5% (inactive); in assay [11], 102% (inactive) and 158% (inactive). Moreover, the growth was 98.8% (inactive) and 110% (inactive) in assay [13]; 99.8% (inactive) and 93.7% (inactive) in assay [14]; 105% (inactive) in assay [15]; 106% (inactive) and 108% (inactive) in assay [16]; 113% (inactive) and 105% (inactive) in [17].
Turning to `CC1(c2ccc3ccccc3c2)CCC(=O)O1` (stereo not drawn), the growth in assay [1] was 92.2% (inactive); in [2] it was 109% (inactive); in assay [3], 101% (inactive); in [4], 102% (inactive); in [5] it was 110% (inactive); in [18], 95.3% (inactive). In addition, the growth in assay [6] was 102% (inactive); in assay [7], 105% (inactive); in [8], 125% (inactive); in assay [9] it was 105% (inactive); in assay [10], 103% (inactive); in [12], 106% (inactive). The growth in assay [13] was 108% (inactive); in assay [14], 106% (inactive); in [15], 111% (inactive); in assay [16], 109% (inactive); in [17] it was 106% (inactive).
Consider `O=C(CCc1ccc(O)cc1)N/N=C/c1cc(Br)ccc1O`, for which the growth in assay [1] was 26.6% (inactive); in [2] it was 45.2% (inactive); in assay [3], 56.2% (inactive); in [4] it was 53.3% (inactive); in [5], 34.7% (inactive); in assay [18], 61.2% (inactive). Moreover, the growth in assay [6] is 62.5% (inactive); in [7], 44.4% (inactive); in [8], 90.3% (inactive); in assay [9], 16.7% (inactive); in [10], 33.3% (inactive); in assay [12] it was 55.8% (inactive). Further, the growth was 59.5% (inactive) in assay [13], 38.9% (inactive) in assay [14], 46.7% (inactive) in assay [15] and 28.1% (inactive) in [17].
Take `COc1ccc(NC(=S)Nc2ccccn2)cc1`: the growth in assay [1] was 90.5% (inactive); in assay [2], 93% (inactive); in [3], 96.5% (inactive); in [4] it was 97.7% (inactive); in [5], 110% (inactive); in assay [18], 98% (inactive). In addition, the growth in assay [6] was 106% (inactive); in [7], 97% (inactive); in assay [8] it was 101% (inactive); in [9] it was 99.8% (inactive); in assay [10] it was 101% (inactive); in assay [13], 102% (inactive). For the same compound, the growth is 95.4% (inactive) in assay [15], 101% (inactive) in assay [16] and 91% (inactive) in assay [17].
`O=C(/C=C/c1ccccn1)c1ccccc1O`: the growth in assay [1] was 4.76% (active); in [2], 2.44% (active) and -0.787% (active); in [3], 54.4% (inactive) and 84.8% (inactive); in assay [4], 77.1% (inactive) and 92.3% (inactive); in assay [5], 101% (inactive) and 88.2% (inactive); in assay [18], 111% (inactive) and 113% (inactive). Further, the growth in assay [6] was 38.1% (inactive) and 66.6% (inactive); in [7] it was 84.4% (inactive) and 44.9% (inactive); in assay [8], 87.2% (inactive); in [9], 73.9% (inactive) and 93.4% (inactive); in [10], 68.7% (inactive) and 66% (inactive); in [12] it was 58.2% (inactive) and 75.2% (inactive). The growth is 46.1% (inactive) and 73.8% (inactive) in assay [13]; 37.9% (inactive) and 37.4% (inactive) in [14]; 9.46% (active) and 97.3% (inactive) in [16]; 40.4% (inactive) and 48.2% (inactive) in assay [17].
`O=C(Nc1ccc(Cl)cc1)c1cc2ccccc2cc1O`: the growth is 15.8% (inactive) and -13.9% (active) in [1]; -10.7% (active) and -29% (active) in [2]; 26.1% (inactive) and -5.89% (active) in assay [3]; 78.8% (inactive) and 42.7% (inactive) in [4]; 34.5% (inactive) and 20.9% (inactive) in assay [5]; 18.9% (inactive) in [18]. Also, the growth in [6] was 23.3% (inactive) and 21.8% (inactive); in assay [7], 14.4% (inactive) and 5.62% (active); in [8] it was 15.8% (inactive) and 4.92% (active); in assay [9] it was 12.5% (inactive) and 6.49% (active); in assay [10], 15.9% (inactive) and 15.4% (inactive); in assay [12], 39.2% (inactive) and 25.9% (inactive). Besides, the growth in assay [13] was 13.3% (inactive) and 5.94% (active); in assay [14], 12% (inactive) and -0.605% (active); in assay [15], 18.9% (inactive) and -44.3% (active); in [17] it was 8.59% (active) and 2.94% (active).
With `COc1cc(C(=O)N/N=C/c2ccc(N(C)C)cc2)cc(OC)c1OC`, the growth in [1] is 6.85% (active); in [2] it was 19.6% (inactive); in assay [3] it was 21.2% (inactive); in assay [4], 44.5% (inactive); in assay [5], 61.7% (inactive); in assay [18], 10.9% (inactive). The growth is -11.7% (active) in [7]; 46.4% (inactive) in [8]; -40.1% (active) in [9]; 63.3% (inactive) in [10]; -2.93% (active) in assay [11]; 26.2% (inactive) in [13]. The growth is 18.3% (inactive) in [14], 10.1% (inactive) in assay [15] and 17% (inactive) in [17].
`CN(C)c1ccc(C(=C2C=CC(=[N+](C)C)C=C2)c2ccccc2Cl)cc1`: the growth in assay [1] is -38.3% (active); in assay [2], -22.6% (active); in [3], -77.5% (active) and -77.8% (active); in assay [4] it was -27.8% (active) and -93.8% (active); in assay [5], 4.46% (active) and -27% (active); in assay [18], -38.7% (active) and -32.4% (active). For the same compound, the growth in [6] is -81.1% (active) and -67.1% (active); in assay [7], -88.9% (active) and -91.4% (active); in assay [8], -37.3% (active) and -21.2% (active); in [9] it was 23.2% (inactive) and 9.87% (active); in assay [10] it was -33.3% (active) and -72.6% (active); in assay [12] it was -40.9% (active) and -29% (active). The growth is -75.8% (active) and -78.1% (active) in assay [13]; -9.73% (active) and -58.7% (active) in [14]; -66.7% (active) and -99.5% (active) in [15]; -94.6% (active) and -87.2% (active) in [17].
With `O=C(N/N=C/c1ccccc1)N/N=C/c1ccccc1`, the growth is 93.8% (inactive) and 106% (inactive) in assay [1]; 104% (inactive) and 100% (inactive) in assay [2]; 103% (inactive) and 107% (inactive) in assay [3]; 109% (inactive) and 105% (inactive) in assay [4]; 115% (inactive) in assay [5]; 106% (inactive) and 111% (inactive) in assay [18]. In addition, the growth was 99.9% (inactive) and 106% (inactive) in assay [6]; 120% (inactive) in assay [7]; 118% (inactive) and 91.7% (inactive) in [8]; 114% (inactive) and 106% (inactive) in assay [9]; 114% (inactive) and 106% (inactive) in [10]; 104% (inactive) and 98.6% (inactive) in [12]. In addition, the growth in [13] was 106% (inactive) and 96% (inactive); in [14], 99.1% (inactive) and 102% (inactive); in [15] it was 107% (inactive); in assay [17] it was 99.8% (inactive) and 102% (inactive).
As for `CCN(CC)CCOc1ccc2c(c1)C(=O)c1cc(OCCN(CC)CC)ccc1-2`, the growth in assay [1] was 93% (inactive); in assay [2], 67.1% (inactive) and 7.54% (active); in [3] it was 46.5% (inactive) and 59.3% (inactive); in [4], 108% (inactive); in [5], 60.7% (inactive) and 40.7% (inactive); in assay [18], 90% (inactive) and 87.6% (inactive). Besides, the growth is 78.3% (inactive) in assay [6]; 96.1% (inactive) and 70.5% (inactive) in assay [7]; 97.8% (inactive) and 91.7% (inactive) in [8]; 69.7% (inactive) and 70.8% (inactive) in assay [9]; 111% (inactive) and 131% (inactive) in assay [10]; 73.4% (inactive) and 67% (inactive) in assay [12]. In addition, the growth in assay [13] is 34.5% (inactive) and 26.1% (inactive); in [14], 30.1% (inactive) and 7.03% (active); in assay [15] it was 44.2% (inactive) and 13.2% (inactive); in assay [16], 77.9% (inactive) and 56.5% (inactive); in [17], 54.8% (inactive) and 40.4% (inactive).
